In PubChem BioAssay (Tox21):
Records with an inconclusive call do not appear. Calls of active or inactive are those of the source. Calls come from the whole dose curve.

Molecular target: Acetylcholinesterase (Homo sapiens) (UniProt P22303)
Assay: Acetylcholinesterase (AChE) small molecule antagonists: colormetric cell-based qHTS assay (AID 1347395); note: nearly all actives have a fitted effect of over 30% in size
Conditions: SH-SY5Y cells AChE activity, colorimetric (Ellman); series mostly up to 115 µM; activity, negative = inhibition: at the top concentration
From the text: National Center for Advancing Translational Sciences [NCATS]
Division of Preclinical Innovation [DPI]
U.S. Environmental Protection Agency [EPA]
National Institutes of Environmental Health Sciences [NIEHS]
National Toxicology Program [NTP]
U.S. Food and Drug Administration [FDA]
Acetylcholinesterase (AChE) is the primary cholinesterase in the body that hydrolyzes a key neurotransmitter, acetylcholine. Inhibition of AChE activity can lead to neurotoxicity. The known inhibitors include organophosphorous pesticides (OP), chemical warfare agents, drugs, and various phytochemicals.
A homogenous cell-based assay using the Amplite Colormetric acetylcholinesterase assay kit (AAT Bioquest, Sunnyvale, CA) was used to evaluate the chemicals in the Tox21 10K library that inhibit AChE activity. The assay uses 5, 5-dithiobis-(2-nitrobenzoic acid) (DTNB) to quantify the thiocholine produced from the hydrolysis of acetylthiocholine by AChE from the SH-SY5Y cells.
Tox21 Assay Protocol Summary:
For the cell-based AChE assay, 2,000 SH-SY5Y cells in 4 uL/well were dispensed into black, clear-bottom 1536-well plates using a Multidrop Combi dispenser (Thermo Scientific, MA). The assay plates were incubated overnight at 37 C to allow cells to attach to the wells, followed by the transfer of 23 nL of compound or DMSO (vehicle control) by a Pintool Station (Wako Automation, CA). The plates were incubated for 30 min at 37 C and 5% CO2, followed by the addition of 4 uL of detection cocktail solution (DTNB, acetylthiocholine) into each well using a Flying Reagent Dispenser (Beckman Coulter, CA) and then 90 min incubation at 37 C.
% is set by controls: 0 for no effect and ±100 for the full control effect; potency is the fitted concentration of half-maximal effect.

Chain of Acetylcholinesterase (Homo sapiens) (P22303 whole entry, looked up): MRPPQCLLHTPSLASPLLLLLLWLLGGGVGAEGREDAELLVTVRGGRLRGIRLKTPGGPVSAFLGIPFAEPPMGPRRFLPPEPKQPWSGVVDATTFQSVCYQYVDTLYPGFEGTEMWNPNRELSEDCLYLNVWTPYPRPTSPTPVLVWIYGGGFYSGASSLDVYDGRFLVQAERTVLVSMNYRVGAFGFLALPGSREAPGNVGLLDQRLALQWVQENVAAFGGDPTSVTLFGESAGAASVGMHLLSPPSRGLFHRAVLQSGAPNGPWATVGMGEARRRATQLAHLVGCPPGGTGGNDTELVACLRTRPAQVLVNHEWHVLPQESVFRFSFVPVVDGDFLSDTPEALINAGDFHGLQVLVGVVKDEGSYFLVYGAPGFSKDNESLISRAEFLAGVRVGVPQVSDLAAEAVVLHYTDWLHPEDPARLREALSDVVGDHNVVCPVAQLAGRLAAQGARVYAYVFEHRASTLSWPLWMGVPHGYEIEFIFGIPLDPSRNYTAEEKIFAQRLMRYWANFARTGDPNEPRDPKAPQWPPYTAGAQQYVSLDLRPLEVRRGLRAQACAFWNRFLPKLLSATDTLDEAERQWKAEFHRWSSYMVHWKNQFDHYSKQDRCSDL

| Compound | activity, negative = inhibition | Potency |
| --- | --- | --- |
| CN(C)Cc1ccccc1 | 4.29% (inactive) | – |
| CN1C(C(=O)Nc2ccccn2)=C(O)c2ccccc2S1(=O)=O | – | inactive |
| CC(C(=O)O)c1cccc(Oc2ccccc2)c1 (stereo not given) | -3.2% [at 52.9 µM] (inactive) | – |
| CN1Cc2c(N)cccc2C(c2ccccc2)C1 (stereo not given) | – | inactive |
| NC(=O)N[C@@H](CCC(=O)O)C(=O)O | 0.705% [at 52.9 µM] (inactive) | – |
| CC(C)=CCCC(C)CC(=O)O (stereo not given) | 1.98% (inactive) | – |
| COCC(O)CO (stereo not given) | 1.5% (inactive) | – |
| CC(=O)c1c(C)c([N+](=O)[O-])c(C(C)(C)C)c([N+](=O)[O-])c1C | – | 79.6 µM (active) |
| C[C@]12CCC(=O)C=C1C=C[C@@H]1[C@@H]2CC[C@@]2(C)[C@H]1CC[C@@]21CCC(=O)O1 | -0.318% [at 52.9 µM] (inactive) | – |
| O=C(Cl)c1cc(Cl)cc(Cl)c1 | 2.58% (inactive) | – |
| CC(C)(C)c1cccc(O)c1 | 2.23% (inactive) | – |
| N[C@@H](Cc1ccc(O)cc1)C(=O)O | -0.421% [at 10.5 µM] (inactive) | – |
| COc1ccc(NC(=O)CC(C)=O)cc1 | 4.72% (inactive) | – |
| Cc1ccc(N(C)C)cc1 | – | inactive |
| CCC1(C)CC(=O)NC1=O (stereo not given) | -2.29% [at 52.9 µM] (inactive) | – |
| CC(=O)NCCCS(=O)(=O)O | 0% [at 52.9 µM] (inactive) | – |
| Nc1cc(-c2ccncc2)c[nH]c1=O | – | inactive |
| CC1=CC(=O)CC(C)(C)C1(O)/C=C/C(C)=C\C(=O)O (stereo not given) | -1.02% (inactive) | – |
| CO[C@@H]1[C@@H](OC(N)=O)[C@@H](O)[C@H](Oc2ccc3c(O)c(NC(=O)c4ccc(O)c(CC=C(C)C)c4)c(=O)oc3c2C)OC1(C)C | -0.166% [at 52.9 µM] (inactive) | – |
| CC(C)c1ccc2c(C(C)C)cc(C(C)C)c(S(=O)(=O)O)c2c1 | 1.68% (inactive) | – |

| Compound | activity, negative = inhibition | Potency |
| --- | --- | --- |
| CNC(=O)c1c(I)c(NC(=O)CCCCC(=O)Nc2c(I)c(C(=O)O)c(I)c(C(=O)NC)c2I)c(I)c(C(=O)O)c1I | 4.84% [at 52.9 µM] (inactive) | – |
| CCCC(=O)OCC(COC(=O)CCC)OC(=O)CCC | 1.14% (inactive) | – |
| CC1=C(/C=C/C(C)=C/C=C/C(C)=C/CO)C(C)(C)CCC1 | – | inactive |
| CCCCOCCOCCOCCCC | 0.9% (inactive) | – |
| CCOCCC(=O)OCC | -0.683% (inactive) | – |
| Cc1ccccc1S(=O)(=O)O | 2.31% (inactive) | – |
| CCOC(=O)c1c(N)sc2c1CCN(Cc1ccccc1)C2 | – | 12.3 µM (active) |
| CCCCCCCCCCCCCCCC(=O)OC | 2.77% [at 23.6 µM] (inactive) | – |
| CCOB(OCC)OCC | -3.73% (inactive) | – |
| COC(=O)c1ccc(C(=O)O)cc1 | 0.773% (inactive) | – |
| CC1=CC2C3CC(C=C3C)C2C1 (stereo not given) | – | inactive |
| CCC(=O)OC(=O)CC | 1.04% (inactive) | – |
| Cc1cc(N)n(-c2ccccc2)n1 | 5.52% (inactive) | – |
| CC(C)C(=O)Nc1ccc([N+](=O)[O-])c(C(F)(F)F)c1 | – | inactive |
| COc1cc(C(=O)N2CCCCCCC2)cc(OC)c1OC | 0.909% [at 52.9 µM] (inactive) | – |
| CCCCCCCCC/C=C/CC1CC(=O)OC1=O (stereo not given) | – | inactive |
| CCN1CCCC(OC(=O)C(c2ccccc2)c2ccccc2)C1 (stereo not given) | -0.0584% [at 52.9 µM] (inactive) | – |
| Cc1cc(C2CCCCC2)n(O)c(=O)c1 | -1.81% [at 52.9 µM] (inactive) | – |
| CC(CCl)OC(C)CCl (stereo not given) | -0.818% (inactive) | – |
| CN1CCN(c2c(F)cc3c(=O)c(C(=O)O)cn4c3c2OCN4C)CC1 | 1.67% [at 23.6 µM] (inactive) | – |
